PubChem BioAssay AID493056 (National Center for Advancing Translational Sciences (NCATS), 2011)
About 2,400 (0.67%) of roughly 360,000 compounds were called active. Cut-off read from the data, not from the text of the source: active = enhancement above about 30%; inactive = the rest. For the sample, actives were picked, then their nearest neighbours and some compounds at random.
Note: 0% is about no effect.

These compounds were tested against Thyrotropin-releasing hormone receptor (Homo sapiens) (UniProt P34981) (assay: qHTS for Small Molecule Agonists and Allosteric Enhancers of Human TRH Receptor: Primary Screen for Enhancers). Details: TRHR cells, fluo-8 calcium fluorescence, EC20 TRH enhancement; at 2 µM; stronger effect = higher value.
Chain of Thyrotropin-releasing hormone receptor (Homo sapiens) (P34981 whole entry, looked up): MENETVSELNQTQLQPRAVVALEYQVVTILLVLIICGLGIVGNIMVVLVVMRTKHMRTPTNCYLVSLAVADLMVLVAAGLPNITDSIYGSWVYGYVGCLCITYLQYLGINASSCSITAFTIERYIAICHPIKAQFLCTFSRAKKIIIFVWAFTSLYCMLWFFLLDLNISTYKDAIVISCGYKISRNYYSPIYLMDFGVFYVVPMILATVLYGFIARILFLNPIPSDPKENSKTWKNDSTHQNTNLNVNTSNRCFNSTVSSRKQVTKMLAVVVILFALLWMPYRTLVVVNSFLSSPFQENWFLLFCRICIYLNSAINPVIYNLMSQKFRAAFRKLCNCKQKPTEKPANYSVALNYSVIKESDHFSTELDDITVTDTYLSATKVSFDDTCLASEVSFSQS
Source text: NIH Chemical Genomics Center [NCGC] NIH Molecular Libraries Probe Centers Network [MLPCN] MLPCN Grant: MH089816-01 Assay Submitter (PI): Marvin Gershengorn This project aims to identify small drug-like molecules that activate (agonists) the thyrotropin releasing hormone (TRH) receptor (TRHR) or enhance its TRH-stimulated activity (allosteric enhancers). TRHR, a drug-accessible cell surface receptor expressed in specific brain regions, and its ligand TRH have been implicated in several central nervous system disorders, including depression and anxiety. Small molecule TRHR agonists or allosteric enhancers that are metabolically stable and able to cross the blood-brain barrier might serve as probes to elucidate the roles of brain TRH receptors in animal models, and might be valuable as lead compounds for the development of drugs to treat patients with central nervous system disorders. Upon TRHR-Gq activation in TRHR cells, intracellular calcium is released from stores in the endoplasmic reticulum. […] This primary screen measures compound-induced enhancement of an EC20 stimulation of the receptor by its native ligand.
For the HTS assay freshly prepared cells are plated at a density of 2000/well in 3 ul of complete DMEM medium containing 10% serum in 1536-well plates and cultured over night at 37 C in a humidified incubator with 5% CO2. The next day, 2 ul of a no wash calcium dye (ABD Bioquest) was added to the cells and plates were incubated at room temperature for 1 hour. For the assay, assay plates were loaded into the FDSS kinetic plate reader. A 10 cycle (1 second/cycle) baseline measurement is taken and then the FDSS online 1536 pintool delivers 23 nl of compound library (as well as TRH controls) to the plate. The plate is measured for kinetically at 1 cycle/sec for 180 seconds and is considered to be the agonist portion of the assay (eg, compounds which activate a positive calcium response during this portion are flagged as potential agonists). Following the 180 second read, 1 ul of either an EC20 (positive modulation assay) is delivered by an onboard pipette head. Measurements are taken kinetically for an additional 180 seconds. TRHR FDSS Screening Protocol 1. Reagent, 3 uL 2000 cells/well 1536 TC treated Black plate in media containing 10% FCS 2. Time, 18 hours, 33.5C 5% CO2 (cells grown at 37C) 3. Reagent, 2 uL ABD fluo-8 Ca dye 4. Time, 30 min-1.5hrs hours, Room temp (6 plates/batch) 5. Detector, EX 480/EM 530C, FDSS 10 cycles baseline (1sec/cycle) 6. Compound, 23 nL of stock solution from library 7. Detector, EX 480/EM 530C, FDSS 230 cycles (1sec/cycle) Agonist mode 8. Compound, 1 ul EC20 of TRH made up in HEPES HBSS, 10 nM final 9. Detector, EX 480/EM 530C, FDSS 100 cycles (1sec/cycle) Potentiator mode
With C/C(CCc1c[nH]c2ccccc12)=N\O the enhancement was 30.5% (active). For Cc1ccc(-c2nc3ccccc3c(=O)n2-c2ccc(Br)cn2)cc1, the enhancement was 3.56% (inactive). For CC(C)(C)c1ccc(OC(=O)N2CCCCC2)cc1, the enhancement was 2.54% (inactive). For O=C(c1cc(S(=O)(=O)N2CCOCC2)ccc1F)N1CCC2(CC1)OCCO2, the enhancement was 5.79% (inactive). In the case of CC(C)c1ccc(OCC(=O)N2CCN(C)CC2)c(Br)c1, the enhancement is reported as -3.04% (inactive). With Cc1cccc(Cn2cccc(C(=O)Nc3ccc4c(c3)OCCO4)c2=O)c1 the enhancement was -1% (inactive). Cc1ccc(-n2c(/C=C/c3cccc(C(F)(F)F)c3)nc3ccccc3c2=O)cc1 was tested, and the enhancement was -5.54% (inactive). For CCC/C(=N\O)c1c[nH]c2ccccc12, the enhancement was -0.263% (inactive). In the case of CCOP(=S)(OCC)C(O)CCCCCn1c(=O)c(F)cn(C2CCCO2)c1=O (stereo not given), the enhancement is reported as 31.8% (active). With COc1ccc(CNCCc2c[nH]c3ccccc23)cc1OC the enhancement was 8.12% (inactive). CCC(C)n1c(O)c(/C=N/Nc2nc3c(c(=O)n(C)c(=O)n3C)n2C)c(=O)[nH]c1=S (stereo not given) was tested, and the enhancement was -2.9% (inactive). With O=C(OCCN1CCOCC1)C1(c2ccccc2)CCCC1 the enhancement was -3.33% (inactive). In the case of C[N+]1(C)CCOC(O)(c2ccc(-c3ccc(C4(O)C[N+](C)(C)CCO4)cc3)cc2)C1 (stereo not given), the enhancement is reported as 36.7% (active). For CC(C)Oc1cccc(C(=O)C2CCCN(C3CCOCC3)C2)c1 (stereo not given), the enhancement was 5.95% (inactive). With CC(C)N(CC#CCC1(O)c2ccccc2-c2ccccc21)C(C)C the enhancement was -0.877% (inactive).
